# Test results as given in PubChem BioAssay.
# For some assays here: Measured potencies and affinities stand elsewhere. Activity calls are given as the source filed them.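 How the source made its calls, unless noted: active means fluorescence ratio normalized to control raised more than 50% in primary screen plus both repeat runs; inactive means the rest.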
# Experiments:
# [1] = system: TRPC4 beta (transient receptor potential cation channel C4), mouse; assay: TRPC4 cation channel opening, retest – cell-based, Fluo4 calcium, HEK293 TRPC4beta/mu-opioid, duplicates, 10 µM, confirmation (AID 2426); conditions: Fluo4 calcium fluorescence, at 10 µM; hits give high values;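 on activation: percent rise of integrated ratio over buffer wells lacking compound which define 0%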
# [2] = system: transient receptor potential cation channel C4 beta (TRPC4), mouse; assay: TRPC4 cation channel opening, second retest – cell-based, second round, Fluo4, HEK293 TRPC4beta/mu-opioid, 1 µM, confirmation (AID 2461;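 active means primary screen active and over 50% activation in each of two duplicate runs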;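 on activation: 0% = wells without test compound as baseline of integrated fluorescence ratio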); conditions: Fluo4 calcium fluorescence, at 1 µM; hits give high values
# [3] = system: TRPC4 (transient receptor potential cation channel C4 beta), mouse; assay: potentiation of DAMGO EC20 TRPC4 response – cell-based, second round, Fluo-4, HEK293 TRPC4beta/mu-opioid, 1 µM, confirmation (AID 2554;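 active means primary screen hit whose fluorescence ratio, in both repeats, exceeds the weak agonist control mean by 3 SD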); conditions: DAMGO EC20, Fluo-4 calcium flux, at 1 µM; hits give high values
# [4] = system: TRPC4 beta (transient receptor potential cation channel C4), mouse; assay: potentiation of DAMGO EC20 TRPC4 response – cell-based, Fluo-4, HEK293 TRPC4beta/mu-opioid, confirmation (AID 2555;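 active means primary screen hit whose calcium fluorescence ratio, in both repeats, exceeds the weak agonist control mean by 3 SD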); conditions: DAMGO EC20, Fluo-4 calcium flux, at 10 µM; hits give high values
# [5] = biological target: Short transient receptor potential channel 4 (Mus musculus) (UniProt Q9QUQ5); assay: blockers of DAMGO-evoked TRPC4 calcium flux – cell-based, Fluo4, HEK293 TRPC4beta/mu-opioid, confirmation (AID 2636;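 active means calcium signal cut by more than 3 SD below the full-agonist control yet still positive, in both repeats and the earlier primary screen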); conditions: at 10 µM; hits give high values
# [6] = biological target: Short transient receptor potential channel 4 (Mus musculus) (UniProt Q9QUQ5); assay: blockers of DAMGO-evoked TRPC4 calcium flux – cell-based, second round, Fluo4, HEK293 TRPC4beta/mu-opioid, 1 µM, confirmation (AID 2637;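 active means calcium signal ratio cut to more than 3 SD under the fully stimulated control mean yet still positive, in both repeats and the primary screen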); conditions: at 1 µM; hits give high values
# [7] = biological target: Short transient receptor potential channel 4 (Mus musculus) (UniProt Q9QUQ5); assay: potentiation of DAMGO-evoked TRPC4 calcium signal – cell-based, HEK293 TRPC4/mu-opioid, Fluo-4 calcium, EC20 DAMGO, dose response (AID 434941;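 active means earlier screen potentiator hit that boosts the TRPC4 ion channel at some dose, with a dose response; inactive means no potentiation, no dose response, or not a prior hit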;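 further: calcium entry triggered by an EC20 dose of DAMGO at the co-expressed mu-opioid receptor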)
# [8] = biological target: Short transient receptor potential channel 4 (Mus musculus) (UniProt Q9QUQ5); assay: block of DAMGO-driven TRPC4 calcium entry – cell-based, HEK293 TRPC4/mu-opioid, Fluo-4 calcium, dose response (AID 434942;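 active means primary screen inhibitor hit that blocks the TRPC4 channel at some tested dose, yielding a dose curve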)
# [9] = biological target: Short transient receptor potential channel 6 (Mus musculus) (UniProt Q61143); assay: TRPC6 blockade by TRPC4 inhibitor hits – cell-based, HEK293, membrane potential dye, duplicate, selectivity assay for TRPC4 inhibitor project, confirmation (AID 434948;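 active means active in primary screen and both duplicates, each dropping signal beyond three positive-control SD with fluorescence still positive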); conditions: HEK293 TRPC6, membrane potential dye fluorescence, at 10 µM; inhibition: hits give high values, stimulated with maximal-effect acetylcholine unless noted; outcome: stimulated with maximal-effect acetylcholine unless noted
# [10] = biological target: Short transient receptor potential channel 6 (Mus musculus) (UniProt Q61143); assay: TRPC6 opening by TRPC4 activator hits – cell-based, HEK293, membrane potential dye, duplicate, selectivity assay for TRPC4 activator project, confirmation (AID 434950;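 active means membrane potential signal rise above negative control mean plus 3 SD in both duplicates, also active in the earlier TRPC4 screen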;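 on activation: 0% = buffer only wells and 100% = acetylcholine maximal-effect wells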); conditions: HEK293 TRPC6, membrane potential fluorescence, at 10 µM; activation: hits give high values; outcome: activation
# [11] = biological target: Short transient receptor potential channel 6 (Mus musculus) (UniProt Q61143); assay: positive modulators of mouse TRPC6 channel – HEK293 cells, membrane potential dye, duplicate, selectivity assay for TRPC4 potentiator project, confirmation (AID 434952;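 active means compound raising the membrane signal above positive-control mean plus 3 SD in both repeats, and a primary screen hit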); conditions: HEK293 TRPC6, membrane potential dye fluorescence, at 10 µM; maximal acetylcholine added after compound unless noted
# [12] = biological target: Short transient receptor potential channel 4 (Mus musculus) (UniProt Q9QUQ5); assay: calcium flux activators in TRPC4/5HT1a cells, counter-screen for TRPC4 activator project, cell-based, second counter screen, HEK293 TRPC4/5HT1a, Fluo-4 (AID 434977;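 active means calcium signal rise above buffer-control mean plus 5 SD in both duplicates, and also a hit in the primary screen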;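 on activation: plate controls were assay buffer for no effect and maximal serotonin response for full effect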); conditions: Fluo-4 calcium flux, at 10 µM; hits give high values
# [13] = serotonin-gated TRPC4 signal block – cell-based, second counter screen, HEK293 TRPC4/5HT1a, Fluo-4, counter-screen for TRPC4 inhibitor project, confirmation (AID 434978;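 active means primary screen active whose calcium signal fell more than 3 SD beyond the full-serotonin control mean in both duplicate plates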;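 further: serotonin given first at submaximal then at maximal dose after compound preincubation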); conditions: Fluo-4 calcium flux, at 10 µM; inhibition: hits give high values, serotonin added to trigger calcium flux unless noted; outcome: serotonin added to trigger calcium flux unless noted
# [14] = system: TRPC4 (mouse), co-expressed with 5HT1a in HEK293; assay: enhancement of serotonin-evoked TRPC4 response – cell-based, second counter screen, HEK293 TRPC4/5HT1a, Fluo-4, counter-screen for TRPC4 potentiator project, confirmation (AID 434979;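 active means signal rise over 3 SD above mean of control wells given weak agonist, in both repeats and first screen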); conditions: Fluo-4 calcium flux, at 10 µM; outcome: serotonin added at its EC20 dose unless noted; potentiation: hits give high values, serotonin added at its EC20 dose unless noted
# [15] = nonspecific calcium rise without TRPC4 – cell-based, HEK293 mu-opioid receptor line, counter-screen for TRPC4 activator project, confirmation (AID 449723;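 active means hit in primary screen, with calcium signal over 5 SD above buffer well mean in both duplicates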;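 further: counter screen cells carry the mu-opioid receptor alone and lack TRPC4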); conditions: HEK293 mu-opioid cells, Fluo-4 calcium fluorescence, at 10 µM; hits give high values
# [16] = nonspecific potentiation of DAMGO calcium response – cell-based, HEK293 mu-opioid receptor line, counter-screen for TRPC4 allosteric potentiator project, confirmation (AID 449724;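 active means calcium signal rise more than 3 SD above the low-dose agonist control mean, in both duplicate plates and the primary screen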); conditions: HEK293 mu-opioid receptor cells, Fluo-4 calcium flux, at 10 µM; compound added before EC20 DAMGO stimulus unless noted
# [17] = nonspecific flux increase, KCNQ1-free cells – parental CHO cells, counter-screen for KCNQ1 potentiator project (AID 493006;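 active means duplicate-averaged activation above buffer control mean plus 5 SD of those controls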); conditions: parental CHO-K1 cells, FluxOR thallium flux, at 10 µM; hits give high values
# Short transient receptor potential channel 6 (Mus musculus), sequence (Q61143 whole entry, looked up): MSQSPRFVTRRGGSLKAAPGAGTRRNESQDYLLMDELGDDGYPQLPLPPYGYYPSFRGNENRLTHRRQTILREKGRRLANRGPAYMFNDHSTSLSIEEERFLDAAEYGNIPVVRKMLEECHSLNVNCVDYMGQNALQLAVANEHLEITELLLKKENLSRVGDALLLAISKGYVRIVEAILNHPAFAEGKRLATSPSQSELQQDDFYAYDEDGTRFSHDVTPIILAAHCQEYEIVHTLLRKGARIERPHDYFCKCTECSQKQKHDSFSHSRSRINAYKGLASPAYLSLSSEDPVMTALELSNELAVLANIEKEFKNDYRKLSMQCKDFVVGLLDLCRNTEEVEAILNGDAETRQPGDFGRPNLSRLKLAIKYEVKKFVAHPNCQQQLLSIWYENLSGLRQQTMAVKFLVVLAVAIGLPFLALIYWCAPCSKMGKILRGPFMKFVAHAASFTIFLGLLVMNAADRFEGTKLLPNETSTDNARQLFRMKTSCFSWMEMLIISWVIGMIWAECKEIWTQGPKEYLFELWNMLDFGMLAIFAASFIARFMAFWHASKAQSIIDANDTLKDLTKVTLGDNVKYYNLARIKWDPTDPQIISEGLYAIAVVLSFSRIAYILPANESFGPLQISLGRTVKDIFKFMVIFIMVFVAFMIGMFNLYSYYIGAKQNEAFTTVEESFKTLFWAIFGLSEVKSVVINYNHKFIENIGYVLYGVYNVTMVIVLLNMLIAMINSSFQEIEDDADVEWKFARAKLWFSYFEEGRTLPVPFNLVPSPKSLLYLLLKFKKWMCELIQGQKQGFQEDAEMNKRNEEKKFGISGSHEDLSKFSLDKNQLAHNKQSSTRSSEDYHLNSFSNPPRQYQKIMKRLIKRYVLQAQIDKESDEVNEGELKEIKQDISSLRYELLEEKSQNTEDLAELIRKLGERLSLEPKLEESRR
# Short transient receptor potential channel 4 (Mus musculus), sequence (Q9QUQ5 whole entry, looked up): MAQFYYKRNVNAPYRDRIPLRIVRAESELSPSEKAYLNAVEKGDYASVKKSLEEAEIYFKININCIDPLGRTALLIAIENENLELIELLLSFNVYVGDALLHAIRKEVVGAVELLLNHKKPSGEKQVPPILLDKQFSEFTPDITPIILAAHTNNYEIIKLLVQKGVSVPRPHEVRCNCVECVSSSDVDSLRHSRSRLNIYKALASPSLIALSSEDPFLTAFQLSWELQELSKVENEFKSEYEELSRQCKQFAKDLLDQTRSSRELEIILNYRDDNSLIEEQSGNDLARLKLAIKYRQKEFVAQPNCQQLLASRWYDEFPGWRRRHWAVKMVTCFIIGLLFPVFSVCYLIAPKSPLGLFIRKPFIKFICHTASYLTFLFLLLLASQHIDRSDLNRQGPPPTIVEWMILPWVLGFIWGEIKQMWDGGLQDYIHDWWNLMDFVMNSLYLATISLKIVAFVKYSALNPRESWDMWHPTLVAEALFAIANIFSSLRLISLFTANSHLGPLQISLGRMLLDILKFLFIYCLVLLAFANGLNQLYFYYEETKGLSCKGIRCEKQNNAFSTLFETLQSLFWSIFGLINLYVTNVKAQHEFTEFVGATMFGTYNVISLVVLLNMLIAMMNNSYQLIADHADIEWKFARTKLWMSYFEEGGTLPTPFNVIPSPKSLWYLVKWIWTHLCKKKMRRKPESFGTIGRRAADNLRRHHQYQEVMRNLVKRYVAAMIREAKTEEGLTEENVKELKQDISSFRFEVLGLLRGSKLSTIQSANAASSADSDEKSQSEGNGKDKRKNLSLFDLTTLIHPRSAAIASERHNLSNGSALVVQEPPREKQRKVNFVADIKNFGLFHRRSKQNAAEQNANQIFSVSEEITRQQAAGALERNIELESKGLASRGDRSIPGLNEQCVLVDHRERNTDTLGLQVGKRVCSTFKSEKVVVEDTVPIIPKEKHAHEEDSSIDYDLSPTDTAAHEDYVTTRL
smiles,measurement,setting,value
Cc1nc2ccccn2c1P(=S)(N1CCCCC1)N1CCCCC1,activation,[1],88% (active)
same,outcome,[2],inactive
same,outcome,[3],inactive
same,outcome,[4],inactive
same,outcome,[5],inactive
same,outcome,[6],inactive
same,outcome,[7],inactive
same,outcome,[8],inactive
same,outcome,[9],inactive
same,activation,[10],88% (active)
same,outcome,[11],inactive
same,activation,[12],87.7% (active)
same,outcome,[13],inactive
same,outcome,[14],inactive
same,activation,[15],74.7% (active)
same,outcome,[16],inactive
Cc1ccc(Cl)cc1N1CCN(CCN)CC1,activation,[1],131% (active)
same,activation,[2],119% (active)
same,outcome,[3],inactive
same,outcome,[4],inactive
same,outcome,[5],inactive
same,outcome,[6],inactive
same,outcome,[7],inactive
same,outcome,[8],inactive
same,outcome,[9],inactive
same,outcome,[10],inactive
same,outcome,[11],inactive
same,activation,[12],53.8% (active)
same,outcome,[13],inactive
same,outcome,[14],inactive
same,outcome,[15],inactive
same,outcome,[16],inactive
CCC1(C)CC(CCNCc2ccc(N(C)C)cc2)(c2ccc(F)cc2)CCO1 (configuration not stated),activation,[1],184% (active)
same,outcome,[2],inactive
same,outcome,[3],inactive
same,outcome,[4],inactive
same,outcome,[5],inactive
same,outcome,[6],inactive
same,outcome,[7],inactive
same,outcome,[8],inactive
same,outcome,[9],inactive
same,outcome,[10],inactive
same,outcome,[11],inactive
same,outcome,[12],inactive
same,outcome,[13],inactive
same,outcome,[14],inactive
same,outcome,[15],inactive
same,outcome,[16],inactive
CC1(C)CC(CCNCc2ccc3c(c2)OCO3)(Cc2ccccc2)CCO1 (configuration not stated),activation,[1],169% (active)
same,outcome,[2],inactive
same,outcome,[3],inactive
same,outcome,[4],inactive
same,outcome,[5],inactive
same,outcome,[6],inactive
same,outcome,[7],inactive
same,outcome,[8],inactive
same,outcome,[9],inactive
same,activation,[10],70% (active)
same,outcome,[11],inactive
same,activation,[12],5.46% (active)
same,outcome,[13],inactive
same,outcome,[14],inactive
same,outcome,[15],inactive
same,outcome,[16],inactive
COc1ccc(CNCCc2ccc3c(c2)OCO3)cc1Br,activation,[1],141% (active)
same,outcome,[2],inactive
same,outcome,[3],inactive
same,outcome,[4],inactive
same,outcome,[5],inactive
same,outcome,[6],inactive
same,outcome,[7],inactive
same,outcome,[8],inactive
same,outcome,[9],inactive [setting not given]
same,activation,[10],47.5% (active)
same,outcome,[11],inactive [setting not given]
same,activation,[12],27.3% (active)
same,outcome,[13],inactive [setting not given]
same,outcome,[14],inactive [setting not given]
same,outcome,[15],inactive
same,outcome,[16],inactive [setting not given]
CCOc1cc(CNCCc2c[nH]c3ccccc23)cc(Cl)c1OC,activation,[1],129% (active)
same,outcome,[2],inactive
same,outcome,[3],inactive
same,outcome,[4],inactive
same,outcome,[5],inactive
same,outcome,[6],inactive
same,outcome,[7],inactive
same,outcome,[8],inactive
same,outcome,[9],inactive
same,outcome,[10],inactive
same,outcome,[11],inactive
same,activation,[12],65.6% (active)
same,outcome,[13],inactive
same,outcome,[14],inactive
same,outcome,[15],inactive
same,outcome,[16],inactive
O=[N+]([O-])c1ccc(N2CCNCC2)c(Cl)c1,outcome,[1],inactive
same,outcome,[2],inactive
same,potentiation,[3],26% (active)
same,potentiation,[4],28% (active)
same,outcome,[5],inactive
same,outcome,[6],inactive
same,outcome,[7],inactive
same,outcome,[8],inactive
same,outcome,[9],inactive
same,outcome,[10],inactive
same,outcome,[11],inactive
same,activation,[12],5.58% (active)
same,outcome,[13],inactive
same,outcome,[14],inactive
same,outcome,[15],inactive
same,outcome,[16],inactive
CCOC(=O)C1(CCc2ccccc2)CCN(Cc2ccc(NC(C)=O)cc2)CC1,activation,[1],83% (active)
same,activation,[2],90% (active)
same,outcome,[3],inactive
same,outcome,[4],inactive
same,outcome,[5],inactive
same,outcome,[6],inactive
same,outcome,[7],inactive
same,outcome,[8],inactive
same,outcome,[9],inactive
same,activation,[10],41.5% (active)
same,outcome,[11],inactive
same,outcome,[12],inactive
same,outcome,[13],inactive
same,outcome,[14],inactive
same,outcome,[15],inactive
same,outcome,[16],inactive
CC[C@@H](CO)NC(=O)[C@@H]1C=C2c3cccc4c3c(cn4C)C[C@H]2N(C)C1,activation,[1],107% (active)
same,activation,[2],57% (active)
same,outcome,[3],inactive
same,outcome,[4],inactive
same,outcome,[5],inactive
same,outcome,[6],inactive
same,outcome,[7],inactive
same,outcome,[8],inactive
same,outcome,[9],inactive [setting not given]
same,outcome,[10],inactive
same,outcome,[11],inactive [setting not given]
same,activation,[12],147% (active)
same,outcome,[13],inactive [setting not given]
same,outcome,[14],inactive [setting not given]
same,outcome,[15],inactive
same,outcome,[16],inactive [setting not given]
O=[N+]([O-])c1ccc(N2CCNCC2)cc1NC1CC1,activation,[1],64% (active)
same,activation,[2],67% (active)
same,outcome,[3],inactive
same,outcome,[4],inactive
same,outcome,[5],inactive
same,outcome,[6],inactive
same,outcome,[7],inactive
same,outcome,[8],inactive
same,outcome,[9],inactive
same,outcome,[10],inactive
same,outcome,[11],inactive
same,activation,[12],26.6% (active)
same,outcome,[13],inactive
same,outcome,[14],inactive
same,outcome,[15],inactive
same,outcome,[16],inactive
CCC(=O)C(CCN1CCOCC1)(c1ccccc1)c1ccccc1,activation,[1],289% (active)
same,activation,[2],164% (active)
same,outcome,[3],inactive
same,outcome,[4],inactive
same,outcome,[5],inactive
same,outcome,[6],inactive
same,outcome,[7],inactive
same,outcome,[8],inactive
same,outcome,[9],inactive [setting not given]
same,activation,[10],69% (active)
same,outcome,[11],inactive [setting not given]
same,activation,[12],5.98% (active)
same,outcome,[13],inactive [setting not given]
same,outcome,[14],inactive [setting not given]
same,outcome,[15],inactive
same,outcome,[16],inactive [setting not given]
COc1cccc(CC(=O)N2CCN(Cc3cccc(Cl)c3)CC2)c1,outcome,[17],inactive
CN1CC(C(=O)c2ccccc2)C(c2ccccc2)C1 (configuration not stated),outcome,[17],inactive
NC(N)=N/N=C/c1ccc(N(c2ccccc2)c2ccccc2)cc1,activation,[1],60% (active)
same,outcome,[2],inactive
same,outcome,[3],inactive
same,outcome,[4],inactive
same,outcome,[5],inactive
same,outcome,[6],inactive
same,outcome,[7],inactive
same,outcome,[8],inactive
same,outcome,[9],inactive
same,outcome,[10],inactive
same,outcome,[11],inactive
same,activation,[12],48.2% (active)
same,outcome,[13],inactive
same,outcome,[14],inactive
same,activation,[15],20.3% (active)
same,outcome,[16],inactive
CCc1n[nH]c(CCN)n1,activation,[1],178% (active)
same,outcome,[2],inactive
same,outcome,[3],inactive
same,outcome,[4],inactive
same,outcome,[5],inactive
same,outcome,[6],inactive
same,outcome,[7],inactive
same,outcome,[8],inactive
same,outcome,[9],inactive
same,outcome,[10],inactive
same,outcome,[11],inactive
same,activation,[12],48.7% (active)
same,outcome,[13],inactive
same,outcome,[14],inactive
same,outcome,[15],inactive
same,outcome,[16],inactive
CNC(=O)NC(O)C(Cl)(Cl)Cl (configuration not stated),outcome,[17],inactive
COc1ccc(C(CNC(=O)c2ccc3c(c2)CCC3)N(C)C)cc1 (configuration not stated),activation,[1],237% (active)
same,activation,[2],142% (active)
same,outcome,[3],inactive
same,outcome,[4],inactive
same,outcome,[5],inactive
same,outcome,[6],inactive
same,outcome,[7],inactive
same,outcome,[8],inactive
same,outcome,[9],inactive
same,activation,[10],76.5% (active)
same,outcome,[11],inactive
same,outcome,[12],inactive
same,outcome,[13],inactive
same,outcome,[14],inactive
same,activation,[15],12.1% (active)
same,outcome,[16],inactive
